The results in this text go back to PubChem BioAssay (NCI).

This is part of a sample that, as a whole, favours compounds with a hit. Of some 83,000 tested, about 20% had one in any assay.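 Cells were grown in 96-well plates and exposed to the test compound at a single concentration for 48 hours; results are reported as percent growth, with values below 10 considered active.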 Unmarked numbers belong to inactive results. Activity calls are given as the source filed them.

What all share (experiment): NCI-60 one-dose screen, 48 h (100 = growth as untreated, 0 = no growth, -100 = all killed)
Holding throughout (conditions): 10 µM unless noted

Assay [1] has as its system HCT-15 colon.
The test system of assay [2] is HT29 colon.
Assay [3] has as its system SNB-75 CNS.
The test system of assay [4] is SNB-19 CNS.
Assay [5] concerns U251 CNS.
Assay [6] relates to PC-3 prostate.
In assay [7] the test system is SK-MEL-5 melanoma.
Assay [8] relates to UACC-62 melanoma.
The test system of assay [9] is LOX IMVI melanoma.
Assay [10] concerns SK-MEL-28 melanoma.
Assay [11] concerns SK-MEL-2 melanoma.
For assay [12], the system named is EKVX NSCLC.
The test system of assay [13] is SN12C renal.
Assay [14] concerns UO-31 renal.
Assay [15] has as its system TK-10 renal.
Assay [16] relates to ACHN renal.
The subject of assay [17] is CAKI-1 renal.
Assay [18] relates to A498 renal.
Assay [19] has as its system CCRF-CEM leukemia.
In assay [20] the test system is MOLT-4 leukemia.

In the case of `Cc1[nH]c(/C=C/C(=O)c2ccc(C(F)(F)F)c(F)c2)c(C)c1C(=O)NCC(C)C`, the growth in [1] was 93.8%; in assay [2] it was 102%; in assay [3] it was 89.4%; in assay [4], 92.2%; in [5] it was 100%; in assay [6] it was 103%. In addition, the growth in [7] is 99.8%; in assay [8], 96.6%; in [9] it was 90.5%; in [10], 106%; in assay [11], 110%; in assay [12], 96.1%. In addition, the growth was 97.9% in [13]; 92% in [14]; 109% in assay [15]; 101% in assay [16]; 94.8% in assay [17]; 69% in assay [18]. Further, in [19], the growth is 101%.
Consider `O=C(Nc1cccnc1Nc1ccc(Cl)cc1)c1cn(Cc2ccc(F)cc2)nn1`, for which the growth in assay [1] was 95.4%; in assay [2], 113%; in assay [3], 94.6%; in [4], 95.9%; in assay [5], 99%; in [6], 94.5%. Further, the growth was 100% in [7]; 100% in assay [8]; 104% in assay [9]; 115% in [10]; 102% in assay [11]; 92.6% in assay [12]. Also, the growth was 95.9% in [13]; 70.9% in assay [14]; 96.9% in [15]; 101% in assay [16]; 93.1% in [17]; 88.6% in assay [18]. Also, the figures for the growth in assay [19] and in [20] were 98.6% and 106%, respectively.
For the molecule `CC(C(=O)O)n1c(O)c(C=Nc2cccnc2)sc1=S` (centres undefined), the growth was 98.4% in assay [1]; 111% in assay [2]; 80.3% in assay [3]; 91.4% in [4]; 86.3% in [5]; 88% in [6]. Also, the growth in assay [7] is 95.5%; in assay [8], 88.8%; in assay [9], 101%; in assay [10], 113%; in assay [11], 114%; in assay [12], 96.4%. The growth in [13] is 88.7%; in assay [14] it was 50%; in assay [15], 111%; in assay [16] it was 102%; in [17], 79.7%; in assay [18] it was 95.4%. Besides, in assay [19], the growth was 92.7%.
On to `CN(C)Cc1ccc(C(=O)Nc2ccc3ncnc(Nc4ccc(Oc5cccc(F)c5)c(Cl)c4)c3c2)cc1`, for which the growth in [1] is -45.3% (active); in [2], -35.4% (active); in assay [3], 18.5%; in assay [4] it was -3.27% (active); in assay [5], -28.1% (active); in [6], 3.54% (active). Further, the growth was -82.6% (active) in assay [7]; -20.1% (active) in assay [8]; -96.2% (active) in [9]; -89.1% (active) in assay [10]; -27.1% (active) in assay [11]; 35.5% in [12]. Besides, the growth in assay [13] is 11.4%; in assay [14], 16%; in assay [15] it was 1.66% (active); in assay [16], -85.8% (active); in assay [17] it was -42.2% (active); in [18], 19.2%. The growth in assay [19] was -0.132% (active).
As to `Cn1cc(-c2nonc2-c2c[nH]c3ccccc23)c2ccccc21`, the growth in assay [1] is 16.6%; in assay [2], 5.85% (active); in assay [3] it was -18.2% (active); in assay [4] it was 12.8%; in [5], 12.4%; in assay [6], 20.7%. Besides, the growth was 21.2% in [7]; 8.21% (active) in assay [8]; 23.5% in assay [9]; 41.6% in assay [10]; 51.2% in assay [11]; 26% in [12]. Besides, the growth in assay [13] was 23.4%; in assay [14] it was 15.6%; in assay [15], 47.7%; in assay [16], 31.1%; in [17], 20.4%; in assay [18] it was -13.4% (active). The growth in [19] was 7.68% (active).
For `CN(C)c1ccc(/C=C2/C=C(c3ccccc3)OC2=O)cc1`, the growth was 91.7% in assay [1]; 94.7% in assay [2]; 102% in assay [3]; 107% in assay [4]; 108% in assay [5]; 96.9% in assay [6]. Moreover, the growth in [7] is 87%; in assay [8], 92.6%; in [9] it was 98.8%; in assay [10], 105%; in assay [11] it was 84.6%; in assay [12], 109%. The growth was 107% in assay [13]; 73.7% in assay [14]; 110% in assay [15]; 97.1% in assay [16]; 91.3% in [17]; 95.8% in assay [18]. Also, the growth in assay [19] was 52.7%.
On to `Cn1cc(-c2ccc3cc(-c4ccc(CC(=O)Nc5cc(C(C)(C)C)on5)cc4)cnc3c2)cn1`, for which the growth was 10.9% in assay [1]; 38.8% in assay [2]; 28.4% in assay [3]; 34.7% in [4]; 2.41% (active) in assay [5]; 21.1% in [6]. Also, the growth in assay [7] was 26.7%; in assay [8], 10.8%; in [9] it was 30.4%; in assay [10], 29.1%; in [11], 18.9%; in assay [12], 38.8%. In addition, the growth in [13] is 16.7%; in [14] it was 9.45% (active); in [15], 43.9%; in [16] it was -23% (active); in assay [17], 12.8%; in assay [18] it was -4.2% (active). Besides, the growth in [19] was 3.44% (active).
Turning to `COc1ccc(-c2ccc(=O)oc2C#Cc2cc(OC)c(OC)c(OC)c2)cc1O`, the growth in assay [1] is 22.5%; in assay [2], -9.43% (active); in assay [3], -13.4% (active); in assay [4], 10.7%; in assay [5], 13.6%; in [6] it was 23.3%. The growth in assay [7] is -13.6% (active); in assay [8] it was 14.8%; in assay [9] it was 23.5%; in assay [10], 38.9%; in [11], 29.6%; in assay [12], 30.3%. Also, the growth in assay [13] is 21.2%; in assay [14], 40.5%; in [15], 52.5%; in assay [16] it was 52%; in assay [17], -15.6% (active); in assay [18] it was -0.779% (active). In addition, the growth is 5.26% (active) in assay [19] and 18.4% in assay [20].
As to `O=C(CSc1nc2ccc([N+](=O)[O-])cc2[nH]1)Nc1ccc(Br)cc1`, the growth in assay [1] is 56.1%; in [2], 75.1%; in assay [3], 61.6%; in [4], 65.6%; in [5] it was 36.3%; in [6], 44.1%. Further, the growth in assay [7] was 26.3%; in assay [8], 20.8%; in [9], 63.5%; in assay [10], 54.5%; in assay [11], 42.2%; in assay [12], 50%. The growth is 46.1% in [13]; 41% in [14]; 94.5% in assay [15]; 52.6% in assay [16]; 39.6% in [17]; 30.9% in assay [18]. In addition, the growth in assay [19] is 39.1%; in [20], 26.6%.
On to `COC(c1ccc2ccccc2c1)C(C)C(F)F` (centres undefined), for which the growth in assay [1] is 112%; in [2], 98.2%; in [3], 95.9%; in assay [4], 101%; in assay [5], 102%; in [6], 96.6%. In addition, the growth was 112% in assay [7]; 93.4% in assay [8]; 101% in [9]; 96.3% in assay [10]; 97.8% in assay [11]; 100% in assay [12]. The growth was 98.2% in assay [13]; 90.6% in assay [14]; 86.4% in assay [15]; 100% in assay [16]; 95.9% in assay [17]; 99.7% in [18]. For the same molecule, the growth is 62.2% in [19] and 99.3% in [20].
Take `O=C(/C=C/c1ccc(Br)cc1)c1ccc(-n2cc(CN3CCN(c4cc5c(cc4F)c(=O)c(C(=O)O)cn5C4CC4)CC3)nn2)cc1`: the growth in assay [1] was 95%; in [2], 91.7%; in assay [3], 93.6%; in assay [4], 86.9%; in assay [5] it was 71.2%; in [6], 82%. Also, the growth in assay [7] is 91.1%; in assay [8] it was 83%; in [9] it was 50.4%; in assay [10] it was 107%; in assay [11], 97.2%; in [12], 90.7%. The growth in [13] was 44.9%; in assay [14], 65.7%; in assay [15], 91.4%; in assay [16], 93.7%; in assay [17], 64.4%; in assay [18] it was 57.4%. Also, the growth in assay [19] is 56.3%; in [20], 67.7%.
Turning to `Cc1[nH]c(C(=O)Nc2cccc(OC3CCNCC3)c2)c(Cl)c1Cl`, the growth is 51% in assay [1]; -36.2% (active) in [2]; 82.3% in assay [3]; 74.6% in assay [4]; 63.9% in [5]; 62.9% in assay [6]. For the same molecule, the growth in [7] is 85.5%; in assay [8], -55.7% (active); in assay [9], 40.9%; in assay [10], -63.5% (active); in assay [11], 88.4%; in assay [12], 86.1%. Besides, the growth is 70.3% in assay [13]; 67.1% in [14]; 123% in [15]; 62.8% in [16]; 70.3% in [17]; 25.1% in [18]. The figures for the growth in [19] and in assay [20] were 55.3% and 41.5%, respectively.
For the molecule `Brc1ccc(-c2cnc3nonc3n2)cc1`, the growth in [1] was 54.8%; in assay [2], 70.2%; in assay [3], 96%; in assay [4], 88.2%; in [5] it was 92.5%; in assay [6] it was 57.1%. Besides, the growth was 48.5% in [7]; 51.7% in assay [8]; 38% in [9]; 104% in assay [10]; 88.9% in [11]; 72.1% in assay [12]. Also, the growth in assay [13] is 96.1%; in assay [14], 63.6%; in assay [15], 96.3%; in [16], 76.9%; in assay [17], 59.7%; in [18], 96.7%. In addition, the values for the growth in [19] and in assay [20] were 30% and 37.5%, respectively.
`COc1cccc(Nc2ccnc3[nH]c4ccc([N+](=O)[O-])cc4c23)c1`: the growth was 31.4% in assay [1]; 24.3% in assay [2]; 21% in assay [3]; 37.4% in assay [4]; 42% in [5]; 48.2% in assay [6]. The growth in [7] is 38.7%; in assay [8], 24.2%; in assay [9] it was 52.2%; in [10] it was 65.7%; in assay [11], 40.2%; in assay [12], 31.6%. The growth in [13] was 65.2%; in assay [14], 44.4%; in assay [15] it was 66.6%; in assay [16], 45.2%; in [17] it was 28.8%; in assay [18], 43.5%. Further, the results for the growth in assay [19] and in [20] were 42% and 48.7%, respectively.
As for `COc1ccc(C/C(C)=C(\c2ccc(O)cc2)c2ccc(OCCN3CCCC3)cc2)cc1`, the growth in assay [1] is 102%; in assay [2], 88.4%; in [3] it was 94.2%; in assay [4], 103%; in assay [5], 106%; in assay [6], 96.8%. In addition, the growth in assay [7] is 111%; in [8], 102%; in assay [9], 98.3%; in assay [10], 97%; in assay [11], 100%; in assay [12], 101%. For the same molecule, the growth in assay [13] is 100%; in assay [14], 86.1%; in [15], 121%; in assay [16], 97.1%; in [17] it was 97%; in assay [18], 91.7%. Further, the growth was 92.3% in [19] and 85.3% in [20].
